Laboratory results from PubChem BioAssay.
Activity calls are given as the source filed them.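 The calls were made as follows: active = compound that reduces growth-factor-driven endothelial tube area in a mixed cell culture, no cutoff stated; inactive = the rest.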

Assay: inhibition of endothelial tube formation, primary screen, imaging, VEGF stimulated, CD31 staining, tube area, NPC library (AID 1117340)
Details: VEGF-stimulated ADSC/ECFC co-culture, at 10 µM, hits give high values

Tube area decrease, inactive:
CCN(CCCCOC(=O)c1ccc(OC)c(OC)c1)C(C)Cc1ccc(OC)cc1 (centres undefined) 23.2%
O=C(O)CSCC(=O)NC1CCSC1=O (centres undefined) -2.7%
O=C1c2ccccc2C(=O)C1c1ccccc1 -11%
COCCCOc1cc(C[C@@H](C[C@H](N)[C@@H](O)C[C@H](C(=O)NCC(C)(C)C(N)=O)C(C)C)C(C)C)ccc1OC 19.9%
Cc1onc(-c2ccccc2Cl)c1C(=O)N[C@@H]1C(=O)N2[C@@H]1SC(C)(C)[C@@H]2C(=O)O 12.2%
Cc1cccc(C(=O)O)c1O 2.1%
CCCCCCCCCCCCCCCCCCOCC(O)CO (centres undefined) 7.6%
CCN(CC)CCNC(=O)COc1ccc(OC)cc1 -8.1%
CN1CCOC(c2ccccc2)c2ccccc2C1 (centres undefined) 0.9%
CCCCC(=O)O[C@]1(C(=O)CO)[C@@H](C)C[C@H]2[C@@H]3CCC4=CC(=O)C=C[C@]4(C)[C@@]3(F)[C@@H](O)C[C@@]21C 2.4%
C[n+]1c2cc(N)ccc2cc2ccc(N)cc21 (tested in a mixture with another compound) -105%
O=c1[nH]cnc2c1ncn2[C@@H]1O[C@H](CO)[C@@H](O)[C@H]1O 2.1%
CCN(CCCc1ccccc1)CCCc1ccccc1 5.4%

Tube area decrease, active:
CCC(C)n1ncn(-c2ccc(N3CCN(c4ccc(OC[C@H]5CO[C@](Cn6cncn6)(c6ccc(Cl)cc6Cl)O5)cc4)CC3)cc2)c1=O (some centres undefined) 96.5%
